# Assay results from PubChem BioAssay (NCI).
# Compounds without any hit were thinned out: in the full panel of roughly 83,000, 20% have a hit.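 Interpretation: 100, growth as untreated; towards 0, rising growth inhibition; 0, no net growth; 0 to -100, cell death. Compounds scoring below 10 were considered active.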 Calls of active or inactive are those of the source.
# System: HL-60(TB) leukemia
# Assay: NCI-60 one-dose screen, 48 h (100 = growth as untreated, 0 = no growth, -100 = all killed)
# Conditions: 10 µM unless noted
row,SMILES,growth
1,COc1cc(-c2nc3occn3c2-c2ccnc(NCCCNS(=O)(=O)c3ccc(O)cc3)n2)ccc1F,95.3% (inactive)
2,CC(=O)Nc1cccc(C2=CC(c3ccc(C)cc3)n3ncnc3N2)c1 (stereo not given),89.9% (inactive)
3,Nc1nc(N)c2cc(CNc3ccc(Cl)c(Cl)c3)ccc2n1,1.98% (active)
4,CC1Cc2ccc(OCCN(C)C)cc2C1=O (stereo not given),111% (inactive)
5,NCCNc1nc2ccccc2c2c(=O)c3cccc(F)c3sc12,53% (inactive)
6,C=CCN1C=CC(=O)[C@H](O[Si](C)(C)C(C)(C)C)[C@@H]1/C=C/c1ccccc1,-33.3% [100 µM] (active)
7,CCOc1ccccc1/C=N\Nc1ccc(S(=O)(=O)c2ccc(N/N=C/c3ccccc3OCC)cc2)cc1,102% (inactive)
8,N=C(N)c1ccc(-c2ccc(-c3ccc(Cl)cc3Cl)o2)cc1,-60.8% (active)
9,Cc1cc(O)c2cc3c(O)c(O)ccc3cc2c1,82.7% (inactive)
10,O=C1CC(c2ccc3c(c2)OCO3)Nc2ccccc21 (stereo not given),0.897% (active)
11,CCCCCC#CC(=O)O,97.4% (inactive)
12,NC(=S)N=Nc1c(O)c2ccccc2c2ccccc12,100% (inactive)
13,O=c1[nH]c(=O)n(C2CC(O)C(CO)O2)cc1C(F)(F)F (stereo not given),-22.2% (active)
14,N#Cc1c(Nc2ccc(N3CCOCC3)cc2)nc(SCC(=O)c2ccc(Br)cc2)nc1-c1ccccc1,86.2% (inactive)
15,O=C(/C=C/c1ccccc1)n1c(-c2ccc(Cl)cc2)nc2ccccc21,-3.97% (active)
16,CCc1ccc(Nc2ncnc3c2cnn3-c2cccc(Br)c2)cc1,114% (inactive)
17,O=C(CCCCCn1c2ccccc2c2c3c(c4c5ccccc5[nH]c4c21)C(=O)N(O)C3=O)N1CCOCC1,44.6% (inactive)
18,CCCCCCCCCCCCCCCCCCSC1=CC(=O)C(OC)=C(OC)C1=O,66.9% (inactive)
19,COc1cccc(/C=N/NC(=O)c2ccccc2N2CCCC2)c1O,4.58% (active)
20,CCCCCCCNC(=O)CCCNc1ncnc2c1ncn2-c1cccc(C(C)O)c1 (stereo not given),24% (inactive)

row,SMILES,growth
1,c1ccc2c(c1)Sc1ccccc1S2,107% (inactive)
2,C(CCCC1=NCCO1)CCCC1=NCCO1,112% (inactive)
3,COc1cc(OC)c(/C=C/c2c3ccccc3cc[n+]2C)c(OC)c1,-25.1% (active)
4,COc1ccc(Cn2cc3c(c2-c2ccc(OC)cc2)CCc2cnoc2-3)cc1,-6.74% (active)
5,CCCCCCCCCCCCCCCCCCNC(=O)[C@H]1CSC(c2ccc(F)c(OC)c2)N1 (stereo not given in full),-68% (active)
6,CN(C)CC#Cc1ccc2ncc(C#N)c(Nc3ccc(F)c(Cl)c3)c2c1,26.8% (inactive)
7,COc1ccccc1S(=O)(=O)Nc1ccc2c3c(cc(-c4cnn(C5CC5)c4)nc13)C(=O)N2C,-10% (active)
8,Cc1ccsc1C(=O)CC(=O)C(F)(F)C(F)(F)C(F)(F)F,107% (inactive)
9,COc1ccc(C(c2ccc(OCCN(C)C)cc2)c2cc3ccccc3c3ccccc23)cc1 (stereo not given),3.59% (active)
10,CCN1CCN(C(=O)[C@]23CC[C@@H](C)[C@H](C)[C@@H]2C2=CC[C@@H]4[C@@]5(C)C/C(=C/c6cccnc6)C(=O)C(C)(C)[C@@H]5CC[C@@]4(C)[C@]2(C)CC3)CC1,-38.2% (active)
11,O=C1c2ccccc2C(=O)c2c1oc1ccc3ccccc3c21,100% (inactive)
12,COC(=O)C(OC(C)=O)C(OC(C)=O)c1ccc(OC)c(OC)c1 (stereo not given),81.3% (inactive)
13,CNCCCn1c2c(c3ccc(F)cc3c1=O)C(=O)c1cc(OC)cnc1-2,-16.7% (active)
14,S=c1ssnc1-c1cccs1,95.1% (inactive)
15,Cc1ccn2c(-c3csc(Nc4cccc(O)c4)n3)c(C)nc2c1,-19.4% (active)
16,CCCCN(CCCC)CCCCCCCCC(O)c1cc2ccccc2c2ccccc12 (stereo not given),28.5% (inactive)
17,COc1cccc(Oc2ccccc2NC(=O)CNC(=O)c2cccc3ccccc23)c1,-25.2% [5 µM] (active)
18,COc1ccc(C/C(C)=C(/c2ccc(OCCN3CCCCCC3)cc2)c2ccc(OC(=O)NCc3ccccc3)cc2)cc1,45% (inactive)
19,COc1ccc(C(=O)/C=C/c2cc(-c3cc(OC)c(OC)c(OC)c3)n[nH]2)cc1,23.2% (inactive)
20,C=C(C)[C@@H]1CC[C@]2(CO)CC[C@]3(C)[C@H](CC[C@@H]4[C@@]5(C)CCC(NCCc6ccc(O)cc6)C(C)(C)[C@@H]5CC[C@]43C)[C@@H]12 (stereo not given in full),-50.4% (active)
